Laboratory results published in PubChem BioAssay (NCATS).
Values joined by “and” are separate entries in the source; they are usually repeats but may differ in a detail not shown here. Identical values can stand only once. Inconclusive results are not listed. Unmarked numbers belong to inactive results. Active and inactive are the calls of the source. Calls follow the shape of the dose curve; as a rule, active = well fitted inhibition curve with a large enough effect; inconclusive = small, poorly fitted or top-dose-only effect; inactive = no such curve, though single readings can be large or run the other way.

Assay: Primary qHTS for inhibitors of nuclear receptor binding SET domain protein 2 (NSD2) in an RCH-ACV wild type WT cells (2C) (AID 1645877); also: nearly all actives have a fitted effect of over 70% in size
Details: RCH-ACV (leukaemia line) NSD2 WT (2C) viability, CellTiter-Glo, 72 h; series mostly up to 44.9 µM; activity change, negative = cell killing: at the top concentration
% is scaled to controls: 0 for no effect and ±100 for the full control effect; potency is read from the fitted curve at half-maximal effect.

Question: With Cn1c(N2CCCCS2(=O)=O)nc(C(=O)NCc2ccc(F)cc2)c(O)c1=O as the compound, how does the “activity change, negative = cell killing” value read?
Answer: -24.7%

Question: With c1cc(-c2sc(-c3ccncc3)c(-c3ccncc3)c2-c2ccncc2)ccn1 as the compound, how does the “activity change, negative = cell killing” value read?
Answer: -10.5%

Question: With CC(C)(C(=O)NCC(F)(F)C(F)(F)F)C(=O)N[C@@H]1C(=O)Nc2ccccc2-c2ccccc21 as the compound, how does the “activity change, negative = cell killing” value read?
Answer: -15.8%

Question: For COc1ncc(-c2ccc3nccc(-c4ccnnc4)c3c2)cc1NS(=O)(=O)c1ccc(F)cc1F, which Potency is on record?
Answer: 1.2 nM (active) and 7.4 nM (active)

Question: With COC1CCC(N(C(=O)C2CCC(C)CC2)c2cc(C3=CCCCC3)sc2C(=O)O)CC1 (stereo not drawn) as the compound, how does the “activity change, negative = cell killing” value read?
Answer: -6.16%

Question: For CC(=O)Nc1ccc([C@H](C)C(=O)Nc2ncc(C(C)C)s2)cc1, which Potency is on record?
Answer: 2.35 µM (active)

Question: Which “activity change, negative = cell killing” value does the source give for CC#CCn1c(N2CCC[C@@H](N)C2)nc2c1c(=O)n(Cc1nc(C)c3ccccc3n1)c(=O)n2C here?
Answer: -8.11%

Question: With CC(C)(C)COc1ccc(-n2cc(C(=O)O)cn2)cc1C#N as the compound, how does the “activity change, negative = cell killing” value read?
Answer: -58.7%

Question: For CO[C@H]1C(=O)[C@]2(C)[C@@H](OC)C[C@H]3OC[C@@]3(OC(C)=O)[C@H]2[C@H](OC(=O)c2ccccc2)[C@]2(O)C[C@H](OC(=O)[C@H](O)[C@@H](NC(=O)OC(C)(C)C)c3ccccc3)C(C)=C1C2(C)C, which Potency is on record?
Answer: 0.0026 µM (active)

Question: Which “activity change, negative = cell killing” value does the source give for O=C(NC1CCOCC1)c1ccc(-c2cc(-c3cn[nH]c3-c3ccccn3)ccn2)cc1 here?
Answer: 4.67%

Question: Which Potency does the source give for CN(C)Cc1cccc(N=C(c2ccccc2)c2c(O)[nH]c3cc(C(=O)N(C)C)ccc23)c1 here?
Answer: 14.8 µM (active)

Question: With O=C(NOCC(O)CO)c1cc(Br)c(F)c(F)c1Nc1ccc(I)cc1F (stereo not drawn) as the compound, how does the Potency read?
Answer: 20.9 µM (active)

Question: With CC1CCC(C(=O)N(c2cc(C#CC(C)(C)C)sc2C(=O)O)C2CCC(O)CC2)CC1 (stereo not drawn) as the compound, how does the Potency read?
Answer: 16.6 µM (active)
